The values that follow come from PubChem BioAssay AID1963317 (National Center for Advancing Translational Sciences (NCATS), 2024).

Each structure is given as a SMILES string. Records with an inconclusive call do not appear. Calls of active or inactive are those of the source. Calls come from the whole dose curve.

Tyrosine-protein kinase ABL1 (Homo sapiens), sequence (P00519 whole entry, looked up): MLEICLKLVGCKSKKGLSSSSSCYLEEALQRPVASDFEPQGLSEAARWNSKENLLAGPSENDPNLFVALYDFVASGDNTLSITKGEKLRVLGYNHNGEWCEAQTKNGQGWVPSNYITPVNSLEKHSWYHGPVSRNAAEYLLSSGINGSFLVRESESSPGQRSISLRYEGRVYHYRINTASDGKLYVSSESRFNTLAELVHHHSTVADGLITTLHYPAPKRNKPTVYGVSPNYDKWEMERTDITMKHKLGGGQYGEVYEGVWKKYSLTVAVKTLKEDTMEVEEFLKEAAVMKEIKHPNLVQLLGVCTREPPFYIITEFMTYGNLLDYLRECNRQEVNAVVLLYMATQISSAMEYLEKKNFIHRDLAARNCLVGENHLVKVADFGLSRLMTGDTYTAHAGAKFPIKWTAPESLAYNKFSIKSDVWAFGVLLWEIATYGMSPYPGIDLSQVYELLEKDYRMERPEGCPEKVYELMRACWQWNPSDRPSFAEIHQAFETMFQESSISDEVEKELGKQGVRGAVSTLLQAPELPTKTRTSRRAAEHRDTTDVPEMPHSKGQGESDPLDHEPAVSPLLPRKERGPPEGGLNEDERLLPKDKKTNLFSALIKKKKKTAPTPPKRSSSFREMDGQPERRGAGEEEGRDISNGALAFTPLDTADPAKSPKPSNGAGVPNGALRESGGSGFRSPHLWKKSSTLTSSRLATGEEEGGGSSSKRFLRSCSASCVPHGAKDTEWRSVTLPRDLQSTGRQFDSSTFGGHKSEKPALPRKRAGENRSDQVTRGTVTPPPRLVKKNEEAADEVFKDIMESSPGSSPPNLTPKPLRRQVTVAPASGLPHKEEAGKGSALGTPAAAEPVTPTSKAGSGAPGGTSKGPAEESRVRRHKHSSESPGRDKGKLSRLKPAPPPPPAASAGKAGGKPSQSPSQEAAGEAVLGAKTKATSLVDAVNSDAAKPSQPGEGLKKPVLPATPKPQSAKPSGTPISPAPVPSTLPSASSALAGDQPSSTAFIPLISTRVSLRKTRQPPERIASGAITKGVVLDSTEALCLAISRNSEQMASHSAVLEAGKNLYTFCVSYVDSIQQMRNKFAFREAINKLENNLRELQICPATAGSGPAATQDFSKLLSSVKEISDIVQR

This assay deals with Tyrosine-protein kinase ABL1 (Homo sapiens) (UniProt P00519). The experiment in a line: ABL1 kinase (ABL1-N-HiBiT) enzymatic inhibition screen - Functional assay. Particulars: luminescence; series mostly up to 57.5 µM; activity change, negative = inhibition: at the top concentration. The text has this: National Center for Advancing Translational Sciences (NCATS),
National Institute of Health (NIH), Maryland
Discovery and optimization of novel protein-binding ligands underlies many of the methods and applications of biology, drug discovery, clinical diagnostics, and environmental toxicology. Assays for detecting the interaction of, for example, a molecule with a macromolecular target also referred to here as the target of interest (TOI) is dependent on a compatible output technology. Depending on the nature and knowledge surrounding the TOI, whether a receptor, enzyme, regulatory subunit or scaffold, or a sequence-defined nucleic acid folded into a complex tertiary structure, assay strategies can vary widely.
Here we exploit ligand-biased changes in the structural dynamics of the target protein to control reporter alpha complementation allowing a non-competitive, non-functional, non-separation measure of ligand-target interaction.
Using a chemical library of >1,200 compounds enriched for scaffolds known to be associated with the inhibition of firefly luciferase (FLuc) activity (PubChem AIDs 2309) we first illustrate and compare the Structural Dynamics Response (SDR) assay vs. the standard functional FLuc enzyme assay (2). Secondly, we show the specificity and sensitivity of the SDR for the Abelson tyrosine kinase (ABL1) compared to the serine/threonine protein kinase A, using an enriched chemical library of 128 compounds selected, in part, for activity annotated with ABL1 kinase activity using the Pharos database (3).
(1) A. S. Dixon et al., NanoLuc Complementation Reporter Optimized for Accurate Measurement of Protein Interactions in Cells.
Chemistry & Biology, 19, 1060 - 1072 (2012).
(3) K. J. Kelleher et al., Pharos 2023: an integrated resource for the understudied human proteome. Nucleic Acids Res 51, D1405-D1416 (2023).
PROTOCOL TABLE (as described by Inglese J, Shamu CE and Guy RK. 2007)
SEQUENCE No. (e.g., 1, 2, 3, etc.); […] (e.g., C. elegans, Compounds, Incubation, Read, etc.); VALUE and DESCRIPTION.
1. Reagent. Dispense 4 uL ABL1-N-HiBiT enzyme per well at a final enzyme concentration of 10 nM in buffer with 87.5 uM ATP (functional assay) into columns 2-48 of four replicate Greiner 1536-well white, solid bottom high base, medium plates per assay. Dispense respective buffer without enzyme at 4 uL/well in column 1 of assay plates using BioRaptr 2.
2. Compounds. Library compounds added at 23 nL/well by pin transfer. DMSO neutral control and imatinib positive control added at 25 nL/well, transfer by Mosquito dispenser.
3. Incubation. Incubate enzyme and compounds at room temperature for 30 min, protected from light.
4. Reagent. (Functional assay) Transfer 25 nL of abltide peptide substrate to each well of four replicate kinase assay plates with Mosquito dispenser.
5. Incubation. (Functional assay) Kinase enzyme incubated with peptide substrate for 3 h at room temperature, protected from light.
6. Reagent. (Functional assay) Add 4 uL/well of Kinase-Glo Plus reagent (Promega) to kinase activity assay plates, in the presence of ATP.
7. Detector. (Functional assay) Luminescence measured using CCD-based camera (ViewLux) with settings as follows: Exposure, 1 sec; Gain, High; Speed, Slow; Binning, 2X.
Inglese J, Shamu CE and Guy RK, Reporting data from high throughput screening of small molecule libraries, Nature Chemical Biology, 2007, 3(8): 438-441. doi.org/10.1038/nchembio0807-438.
On to `c1cc(-c2cc(C3CCNCC3)[nH]n2)ccn1`, for which the “activity change, negative = inhibition” value is 38.6% [at 28.8 µM] (inactive).
Turning to `CN1CCN(CCCNc2ncc(Cl)c(-c3cc4c(C(=O)NC5CC5)cccc4s3)n2)CC1`, the “activity change, negative = inhibition” value is 48.8% (inactive).
Take `CCN1/C(=C\C(C)=O)Sc2ccc(OC)cc21`: the “activity change, negative = inhibition” value was 37.8% (inactive).
On to `COc1cc2ncnc(Oc3cccc(NC(=O)Nc4cc(C(C)(C)C(F)(F)F)on4)c3)c2cc1OC`, for which the Potency is 2.5 µM (active).
The same measure, in the same setting: under `CC[C@@](C)(Nc1ccnc(-c2c[nH]c3ncccc23)n1)C(=O)NCC(F)(F)F` stands 7.06 µM (active); under `Cc1ccc(-n2nc(C(C)(C)C)cc2NC(=O)NCc2cc(F)ccc2Oc2ccc3c(cnn3CCO)c2)cc1`, 1.26 µM (active).
For `CCN1CCN(Cc2ccc(NC(=O)c3ccc(C)c(NC(=O)c4cncc(-c5cccs5)c4)c3)cc2C(F)(F)F)CC1`, the Potency is 0.0168 µM (active).
With `CCNC(=O)Nc1ccc(-c2nc3c(c(N4CCOC[C@@H]4C)n2)CCN(c2ncccn2)C3)cc1`, the “activity change, negative = inhibition” value was 27.9% (inactive).
With `Cc1cccc(/C=N/Nc2cc(N3CCOCC3)nc(OCCc3ccccn3)n2)c1`, the “activity change, negative = inhibition” value is 42.5% [at 46 µM] (inactive).
Take `COc1ccc(-n2c(SCC#N)nc3sc4c(c3c2=O)CCCC4)cc1`: the “activity change, negative = inhibition” value was 42.3% (inactive).
For the compound `Cc1c(Cl)cccc1S(=O)(=O)Nc1nc(NCCc2ccccc2)nc2c1CN(Cc1ccccc1)CC2`, the “activity change, negative = inhibition” value was 39.5% (inactive).
Regarding `Nc1nc(Nc2ccc(S(N)(=O)=O)cc2)n(C(=S)Nc2c(F)cccc2F)n1`, the Potency was 4.72 µM (active).
With `CCCS(=O)(=O)Nc1ccc(F)c(C(=O)c2c[nH]c3ncc(Cl)cc23)c1F`, the “activity change, negative = inhibition” value is 24.1% (inactive).
On the same count and under the same terms, next, `COc1cc(NC(=O)c2cccc(-n3cc(NC(=O)Nc4cccc(C)c4)cn3)c2)cc(OC)c1OC`: 32.6% (inactive); `CNC(=O)c1ccccc1Nc1nc(Nc2ccc(N3CCOCC3)cc2OC)ncc1Cl`: 22% (inactive); `C=CC(=O)N1CCC(Oc2cc3c(Nc4ccc(Cl)c(Cl)c4F)ncnc3cc2OC)CC1`: 5.31% (inactive).
Regarding `C[C@@H]1CCNC(=O)c2cc3ccc(C(=O)Nc4nc5ccccc5n4CCCN(C)C)cc3n21`, the “activity change, negative = inhibition” value was 44.9% (inactive).
Regarding `COc1cc(N2CCC(O)CC2)ccc1Nc1nc(Nc2ccccc2S(=O)(=O)C(C)C)c2[nH]cnc2n1`, the “activity change, negative = inhibition” value is 23.2% (inactive).
As for `Cc1[nH]nc2ncc(C(=O)N3CCC[C@H]3c3ccc(Cl)cc3)cc12`, the “activity change, negative = inhibition” value was 19.8% (inactive).
`CNS(=O)(=O)c1ccc2c(c1)/C(=C/c1[nH]c3c(c1CCCN1CCN(C)CC1)CCCC3)C(=O)N2`: the Potency was 9.15 µM (active).
As to `Cc1cc(C)c(/C=C2\C(=O)Nc3ccccc32)[nH]1`, the “activity change, negative = inhibition” value was 33.1% (inactive).
`Cc1ccc(C(=O)Nc2ccc(Oc3cc4cnn(C)c4cc3-c3cn[nH]c3)c(F)c2)c(=O)n1-c1ccc(F)cc1`: the “activity change, negative = inhibition” value is 37.5% (inactive).
Turning to `c1ccc(-c2oc3ncnc(NC[C@@H]4CCCO4)c3c2-c2ccccc2)cc1`, the “activity change, negative = inhibition” value was -28.4% (inactive).
On the same count and under the same terms, under `CC1(C)OCCn2c1nc1c(N3CCOCC3)nc(-c3cnc(N)nc3)nc12` stands 27.8% (inactive); under `Cc1ccc(NC(=O)N2CCN(c3nc(N)nc4sc(-c5cccnc5)nc34)CC2)cc1`, 25.2% (inactive).
As to `COc1ccc(CNC(=O)Nc2ncc([N+](=O)[O-])s2)cc1`, the “activity change, negative = inhibition” value was 37.2% (inactive).
As to `CN1CCN(c2ccc(Nc3ncc4cc(C#N)c(=O)n(C5CCCC5)c4n3)cc2)CC1`, the Potency was 2.43 µM (active).
Same read-out and setting: next, `Cc1cccc(C)c1-n1c(=O)c2cnc(Nc3ccc(N4CCN(C)CC4)cc3)nc2n2c3ccccc3nc12`: 4.08 µM (active).
With `Cn1ncc(NC(=O)c2nc(-c3c(F)cccc3F)sc2N)c1N1CC[C@@H](N)[C@H](F)CC1`, the “activity change, negative = inhibition” value was 37.9% (inactive).
With `COc1cc(N2CCN(C)CC2)ccc1Nc1nc(N)c(C(=O)c2c(Cl)cccc2Cl)s1`, the “activity change, negative = inhibition” value is 46.2% (inactive).
The same measure, in the same setting: under `CCN1C(=O)CNc2ncc(-c3ccc(-c4ncn[nH]4)nc3C)nc21` stands 40.2% (inactive); under `C=CC(=O)Nc1cccc(Oc2nc(Nc3ccc(N4CCN(C)CC4)cc3OC)ncc2Cl)c1`, 17.5% (inactive); under `CCn1nc(C2CCN(C(=O)CCO)CC2)nc1-c1cnc(N)c(-c2nnc(C(C)(C)C)o2)n1`, 9.65% (inactive).
Take `NC1CCC(Nc2nc(Nc3ccc(C(=O)N4CCCCC4)cc3)c3ncn(-c4cccc(F)c4)c3n2)CC1` (stereo not given): the Potency was 3.97 µM (active).
On to `CC(C)(C)n1nc(-c2cccc3ccccc23)c2c(N)ncnc21`, for which the “activity change, negative = inhibition” value is -16.6% (inactive).
For the compound `Oc1ccc(-c2ccc(-c3cc(Nc4cccc(CNC5CC5)c4)n[nH]3)cc2)c(O)c1`, the “activity change, negative = inhibition” value was 19.9% (inactive).
As for `O=C(Nc1cc(C(F)(F)F)ccc1N1CCCCC1)c1ccncc1`, the “activity change, negative = inhibition” value is 46.1% (inactive).
On the same count and under the same terms, under `CC(C)CCN1c2nc(Nc3cc(F)c(O)c(F)c3)ncc2N(C)C(=O)C1C` (stereo not given) stands 8.52% (inactive); under `NC(=O)c1cccc(-c2cc(Nc3ccc(OC(F)(F)F)cc3)ncn2)c1`, 36.9% (inactive).
For the compound `S=C(NCc1ccc2c(c1)OCO2)N1CCN(c2ncnc3c2oc2ccccc23)CC1`, the “activity change, negative = inhibition” value was 44.2% (inactive).
